Source: PubChem BioAssay (EPA / NIEHS)
Values joined by “and” are separate entries in the source; they are usually repeats but may differ in a detail not shown here. Identical values can stand only once. Results filed as inconclusive are left out. The source holds several records for some structures; these can differ, active in one and inactive in another. Active and inactive are the calls of the source. The calls were made as follows, unless noted: active = hit-call score of the fitted dose curve at least 0.9, where 1 is the maximum; inconclusive = response in the unintended direction; inactive = score below 0.9.

How the values were obtained:
[1] = target: zebrafish Thyroid Hormone Receptor alpha (TRa), thraa (gene 30670) (UniProt Q98867); experiment: ATG_zfTRa_XSP2: Attagene TRANS-FACTORIAL Multi-Species (XSP1) HepG2 Assay for zebrafish Thyroid Hormone Receptor alpha (TRa) (AID 2283832);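 also: actives raise zebrafish TRa-Gal4 reporter transcript above DMSO baseline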
Outline: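 HepG2 transiently transfected with GAL4-UAS reporter units and chimeric zebrafish TRa-Gal4; reporter mRNA quantified after 24 h dosing by RT-PCR, HpaI digestion and capillary electrophoresis fluorescence. Gain of signal vs DMSO; XSP2 medium contains 3 nM 6-alpha-fluorotestosterone, 1.5 nM norgestrel.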

[2] = system: zebrafish Peroxisome Proliferator-activated Receptor gamma (PPARg), gene 557037; experiment: ATG_zfPPARg_XSP2: Attagene TRANS-FACTORIAL Multi-Species (XSP2) HepG2 Assay for zebrafish Peroxisome Proliferator-activated Receptor gamma (PPARg) (AID 2283833);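 also: reporter mRNA from a zebrafish PPARg GAL4 chimera measured by RT-PCR and capillary electrophoresis; actives increase reporter signal over DMSO so AC50 reflects activation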
Outline: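 HepG2, transient MRTU transfection, 24 h compound; zfPPARg-GAL4 reporter mRNA by RT-PCR + capillary electrophoresis; gain-of-signal vs DMSO.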

[3] = system: turtle Thyroid Hormone Receptor, alpha (TRa), gene 101949057; experiment: ATG_trTRa_XSP2: Attagene TRANS-FACTORIAL Multi-Species (XSP1) HepG2 Assay for turtle Thyroid Hormone Receptor, alpha (TRa) (AID 2283834);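 also: hits raise reporter mRNA over the DMSO baseline so AC50 marks activators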
Outline: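 Multiplexed TRANS reporter assay; HepG2 carrying NR-Gal4 constructs treated 24 h. mRNA of the GAL4-UAS reporter quantified via labelled RT-PCR fragments on a genetic analyzer, vs DMSO negative control.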

[4] = ATG_M_61_XSP2: Attagene TRANS-FACTORIAL Multi-Species (XSP2) HepG2 Assay for M61 Transcription Factor (Internal Marker) (AID 2283835; active = hit-call score of the fitted dose curve at least 0.9, where 1 is the maximum; inactive = score below 0.9;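 also: reporter mRNA of an internal background marker read by RT-PCR and capillary electrophoresis; active means a rise in signal above the DMSO baseline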)
Outline: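 HepG2 cells transiently transfected with multiple GAL4-UAS reporter units; 3 nM 6-alpha-fluorotestosterone and 1.5 nM norgestrel present to stimulate androgen receptor. After 24 h compound exposure, reporter mRNA measured by RT-PCR and capillary electrophoresis fluorescence, gain-of-signal versus DMSO baseline.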

[5] = target: zebrafish Thyroid Hormone Receptor beta (TRb), thrb (gene 30607) (UniProt Q9PVE4); experiment: ATG_zfTRb_XSP2: Attagene TRANS-FACTORIAL Multi-Species (XSP1) HepG2 Assay for zebrafish Thyroid Hormone Receptor beta (TRb) (AID 2283836);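 as to AC50: potency for induction of reporter signal above DMSO so agonist direction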
Outline: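 HepG2 cells transiently transfected with chimeric zebrafish TRb-GAL4 reporter units, dosed 24 h with 3 nM 6-alpha-fluorotestosterone and 1.5 nM norgestrel present. Reporter mRNA quantified by RT-PCR and capillary electrophoresis; gain fitted against DMSO.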

[6] = target: human Thyroid hormone Receptor alpha (TRa), THRA (gene 7067) (UniProt P10827); experiment: ATG_hTRa_XSP2: Attagene TRANS-FACTORIAL Multi-Species (XSP2) HepG2 Assay for human Thyroid hormone Receptor alpha (TRa) (AID 2283838)
Outline: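 HepG2 cells were transiently transfected with GAL4-UAS reporter units for chimeric human TRa-Gal4 and dosed for 24 hours, with 3 nM 6-alpha-fluorotestosterone and 1.5 nM norgestrel present. Reporter mRNA was quantified by RT-PCR, FAM labelling and capillary electrophoresis, with gain of signal fitted versus DMSO.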

[7] = target: frog Thyroid hormone Receptor alpha (TRa), thra-a (gene 397942) (UniProt P15204); experiment: ATG_frTRa_XSP2: Attagene TRANS-FACTORIAL Multi-Species (XSP2) HepG2 Assay for frog Thyroid hormone Receptor alpha (TRa) (AID 2283839);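 as to AC50: AC50 reflects induction of frog TRa-driven reporter mRNA above DMSO baseline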
Experimental: ATG_XSP2_multi-species_TRANS is a cell-based, multiplexed assay created by modifying the existing Attagene TRANS-FACTORIAL system to include a panel of nuclear receptors from some or all the following species: human (Homo sapiens), mouse (Mus musculus), frog (Xenopus laevis), zebrafish (Danio rerio), chicken (Gallus gallus), and turtle (Chrysemys picta). The ECOTOX-FACTORIAL format uses HepG2, a human liver cell line, with measurements taken at 24 hours after chemical dosing in a 24-well plate. Xsp2 included 3 nM 6-alpha-fluorotestosterone and 1.5 nM norgestrel to stimulate the androgen receptor.ATG_frTRa_XSP2 is one of 29 assay components measured or calculated from the ATG_XSP2_multi-species_TRANS assay. It is designed to make measurements of mRNA induction, a form of inducible reporter, as detected with fluorescence intensity signals by Reverse transcription polymerase chain reaction (RT-PCR) and Capillary electrophoresis technology.The assay endpoint ATG_frTRa_XSP2 was analyzed in the positive analysis fitting direction relative to DMSO as the negative control and baseline of activity. Using a type of inducible reporter, measures of mRNA for gain-of-signal activity can be used to understand the reporter gene at the transcription factor-level as they relate to the gene TR. Furthermore, this assay endpoint can be referred to as a primary readout, because this assay has produced multiple assay endpoints where this one serves a reporter gene function. To generalize the intended target to other relatable targets, this assay endpoint is annotated to the nuclear receptor intended target family, where the subfamily is non-steroidal.
(§1) Human liver HepG2 cells are transiently transfected with multiple reporter transcription units (MRTUs) in 6-well plates using FuGene 6 reagent (Roche; 3 ml FuGene/1 mg DNA). The MRTU constructs are regulated by a cis-regulating element (promoter). […] A major difference between the CIS and TRANS system is that in CIS activities of endogenous TFs are measured, whereas the TRANS assay evaluates changes in activities of exogenous, chimeric NR-Gal4 proteins. […] At the end of 24 hour incubation, total RNA was isolated using TriZol reagent (Invitrogen). The isolated RNA is then reverse-transcribed using oligo(dT) primer and Mo-MLV reverse transcriptase (Invitrogen) with DNAse I (Ambion) treatment for 30 min. The one-tenth of the produced cDNA was amplified by PCR using Taq DNA polymerase (Invitrogen) and two reporter sequence-specific primers. The PCR products were fluorescently labeled by primer extension with 6-arboxyfluorescein (6-FAM) 5'-labeled reporter sequence-specific primer (2 min at 95 C, 20 s at 68 C and 10 min at 72 C) and these products were digested with 5U of HpaI (New England Biolabs) for 2h at 37 C. The fragments were purified using Qiaquick PCR columns (Qiagen), analyzed on an ABI 3130xL genetic analyzer (Applied Biosystems) with peak positions identified by using a set of X-rhodamine (ROX)-labeled MapMarker1000 molecular weight standards (BioVentures). The raw capillary electrophoresis data was processed using Attagraph software (Attagene).

[8] = target: human Thyroid hormone Receptor beta (TRb), THRB (gene 7068) (UniProt P10828); experiment: ATG_hTRb_XSP2: Attagene TRANS-FACTORIAL Multi-Species (XSP2) HepG2 Assay for human Thyroid hormone Receptor beta (TRb) (AID 2283840);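 also: actives raise reporter mRNA so potency reflects agonist-like gain of signal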
Outline: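 Gain-of-signal reporter transcription, referenced to DMSO, was measured in transiently transfected HepG2 after 24 h exposure; labeled RT-PCR products were resolved by capillary electrophoresis. Assay medium included 3 nM 6-alpha-fluorotestosterone and 1.5 nM norgestrel.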

[9] = system: Sodium/Iodide Symporter (NIS), SLC5A5 (gene 6528); experiment: CPHEA_Stoker_NIS_Inhibition_RAIU: CPHEA's Radioactive Iodide Uptake (RAIU) Assay for Sodium/Iodide Symporter (NIS) Inhibition, Stoker and Laws Labs (AID 2283841)
Outline: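 Iodide uptake read as CPM of intracellular 125I (final 329 pM) after 2 h room-temperature exposure in HEPES-buffered HBSS, pH 7.4. Human NIS-expressing HEK293T cells; six concentrations 0.001–100 uM, 0.5% DMSO, normalised to DMSO wells.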

[10] = ATG_XTT_Cytotoxicity_XSP2: Cytotoxicity Assessment in the Attagene TRANS-FACTORIAL Multi-Species (XSP2) HepG2 Assay (AID 2283837)
Experimental: ATG_XSP2_XTT_Cytotoxicity_multi-species is a cell-based, single-readout assay that uses HepG2, a human liver cell line, with measurements taken at 24 hours after chemical dosing in a 24-well plate.ATG_XTT_Cytotoxicity_XSP2 is an assay component measured from the ATG_XSP2_XTT_Cytotoxicity_multi-species assay. It is designed to make measurements of cell number, a form of viability reporter, as detected with fluorescence intensity signals by XTT cytotoxicity assay technology.Data from the assay component ATG_XTT_Cytotoxicity_XSP2 was analyzed into 1 assay endpoint. This assay endpoint, ATG_XTT_Cytotoxicity_XSP2, was analyzed in the positive analysis fitting direction relative to DMSO as the negative control and baseline of activity. Using a type of viability reporter, loss-of-signal activity can be used to understand changes in the viability. Furthermore, this assay endpoint can be referred to as a primary readout, because the performed assay has only produced 1 assay endpoint. To generalize the intended target to other relatable targets, this assay endpoint is annotated to the cell cycle intended target family, where the subfamily is cytotoxicity.
as §1

Sequence of frog Thyroid hormone Receptor alpha (TRa), thra-a (gene 397942) (P15204 whole entry, looked up): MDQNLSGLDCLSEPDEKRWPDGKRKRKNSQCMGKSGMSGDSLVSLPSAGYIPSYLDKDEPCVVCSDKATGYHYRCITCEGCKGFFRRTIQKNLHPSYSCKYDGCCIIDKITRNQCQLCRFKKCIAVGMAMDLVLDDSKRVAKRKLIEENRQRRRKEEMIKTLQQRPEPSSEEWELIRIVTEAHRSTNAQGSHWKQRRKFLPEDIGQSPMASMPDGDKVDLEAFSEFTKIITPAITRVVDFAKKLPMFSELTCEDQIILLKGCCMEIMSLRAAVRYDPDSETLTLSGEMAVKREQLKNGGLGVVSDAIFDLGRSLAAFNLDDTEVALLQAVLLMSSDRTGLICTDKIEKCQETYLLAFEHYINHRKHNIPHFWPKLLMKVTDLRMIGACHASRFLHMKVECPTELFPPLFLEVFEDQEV
Sequence of human Thyroid hormone Receptor beta (TRb), THRB (gene 7068) (P10828 whole entry, looked up): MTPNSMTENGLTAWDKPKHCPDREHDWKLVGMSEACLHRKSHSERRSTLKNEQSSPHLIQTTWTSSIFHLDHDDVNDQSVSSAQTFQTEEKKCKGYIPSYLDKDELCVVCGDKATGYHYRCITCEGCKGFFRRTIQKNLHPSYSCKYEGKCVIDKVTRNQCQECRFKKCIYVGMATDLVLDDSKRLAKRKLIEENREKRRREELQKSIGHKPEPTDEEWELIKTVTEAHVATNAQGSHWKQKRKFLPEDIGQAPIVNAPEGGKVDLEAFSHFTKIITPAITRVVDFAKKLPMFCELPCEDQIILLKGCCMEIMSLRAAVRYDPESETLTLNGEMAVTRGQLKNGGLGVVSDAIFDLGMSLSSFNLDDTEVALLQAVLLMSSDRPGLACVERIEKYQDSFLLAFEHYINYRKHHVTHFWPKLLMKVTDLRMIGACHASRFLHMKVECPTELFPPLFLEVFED
Sequence of zebrafish Thyroid Hormone Receptor beta (TRb), thrb (gene 30607) (Q9PVE4 whole entry, looked up, the tested form may be a part): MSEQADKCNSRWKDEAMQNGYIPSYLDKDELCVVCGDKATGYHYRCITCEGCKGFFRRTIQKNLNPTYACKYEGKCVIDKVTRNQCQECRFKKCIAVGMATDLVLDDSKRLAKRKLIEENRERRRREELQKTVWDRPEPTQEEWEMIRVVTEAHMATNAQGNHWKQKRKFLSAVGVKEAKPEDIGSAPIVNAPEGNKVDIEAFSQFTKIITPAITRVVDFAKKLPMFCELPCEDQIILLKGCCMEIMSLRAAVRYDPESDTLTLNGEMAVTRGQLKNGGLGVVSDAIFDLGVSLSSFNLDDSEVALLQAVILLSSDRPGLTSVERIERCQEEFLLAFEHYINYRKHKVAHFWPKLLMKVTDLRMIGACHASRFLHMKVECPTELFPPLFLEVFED
Sequence of human Thyroid hormone Receptor alpha (TRa), THRA (gene 7067) (P10827 whole entry, looked up, the tested form may be a part): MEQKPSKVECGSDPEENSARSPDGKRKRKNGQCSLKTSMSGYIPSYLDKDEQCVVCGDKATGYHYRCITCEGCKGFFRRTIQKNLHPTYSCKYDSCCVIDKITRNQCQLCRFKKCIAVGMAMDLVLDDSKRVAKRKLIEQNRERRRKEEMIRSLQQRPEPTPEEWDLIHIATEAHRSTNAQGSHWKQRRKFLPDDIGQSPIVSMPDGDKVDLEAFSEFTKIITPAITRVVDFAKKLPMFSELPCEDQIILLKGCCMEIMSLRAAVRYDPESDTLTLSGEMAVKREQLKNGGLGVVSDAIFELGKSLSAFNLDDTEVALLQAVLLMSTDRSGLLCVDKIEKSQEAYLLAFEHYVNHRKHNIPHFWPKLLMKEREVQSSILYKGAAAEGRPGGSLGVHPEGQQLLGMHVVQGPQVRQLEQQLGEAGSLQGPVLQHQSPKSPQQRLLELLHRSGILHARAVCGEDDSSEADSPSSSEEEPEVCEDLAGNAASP
Sequence of zebrafish Thyroid Hormone Receptor alpha (TRa), thraa (gene 30670) (Q98867 whole entry, looked up, the tested form may be a part): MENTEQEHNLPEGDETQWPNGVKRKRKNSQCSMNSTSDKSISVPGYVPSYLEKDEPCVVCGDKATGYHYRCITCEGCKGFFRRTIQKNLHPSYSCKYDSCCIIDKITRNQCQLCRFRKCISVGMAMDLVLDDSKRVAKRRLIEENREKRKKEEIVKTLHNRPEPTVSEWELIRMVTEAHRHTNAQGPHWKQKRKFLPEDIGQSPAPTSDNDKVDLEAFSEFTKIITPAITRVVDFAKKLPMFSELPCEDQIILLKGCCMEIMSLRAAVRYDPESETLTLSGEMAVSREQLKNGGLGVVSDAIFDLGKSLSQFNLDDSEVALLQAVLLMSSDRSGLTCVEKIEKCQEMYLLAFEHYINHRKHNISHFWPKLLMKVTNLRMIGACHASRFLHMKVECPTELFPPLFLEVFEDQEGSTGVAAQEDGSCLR

CCC(CC)Nc1c([N+](=O)[O-])cc(C)c(C)c1[N+](=O)[O-]
outcome [1]: inactive
outcome [2]: inactive
outcome [3]: inactive
outcome [4]: inactive
outcome [5]: inactive
outcome [6]: inactive
outcome [7]: inactive
outcome [8]: inactive
outcome [9]: inactive

CCOC(=O)COc1cc(-c2nn(C)c(OC(F)F)c2Cl)c(F)cc1Cl
outcome [9]: inactive

CCOP(=S)(OCC)Oc1ccc2c(C)c(Cl)c(=O)oc2c1
outcome [2]: inactive
AC50 [3]: 64.7 µM (active)
outcome [4]: inactive
outcome [5]: inactive
outcome [6]: inactive
outcome [7]: inactive
outcome [8]: inactive
AC50 [9]: 9.92 µM (active)

CCCCOC(=O)[C@@H](C)Oc1ccc(Oc2ccc(C#N)cc2F)cc1
outcome [9]: inactive

CCC(=O)Nc1ccc(Cl)c(Cl)c1
outcome [1]: inactive
outcome [2]: inactive
outcome [3]: inactive
outcome [4]: inactive
outcome [5]: inactive
outcome [10]: inactive
AC50 [6]: 165 µM (active)
outcome [6]: inactive
outcome [7]: inactive
outcome [8]: inactive
outcome [9]: inactive

COP(=O)(OC)OC(Br)C(Cl)(Cl)Br (stereo unspecified)
outcome [9]: inactive

CCc1cccc(C)c1N(C(=O)CCl)C(C)COC (stereo unspecified)
outcome [1]: inactive
outcome [2]: inactive
outcome [4]: inactive
outcome [5]: inactive
outcome [7]: inactive

C#CCC1=C(C)C(OC(=O)C2C(C=C(C)C)C2(C)C)CC1=O (stereo unspecified)
outcome [1]: inactive
outcome [2]: inactive
outcome [3]: inactive
outcome [4]: inactive
outcome [5]: inactive
outcome [6]: inactive
outcome [7]: inactive
outcome [8]: inactive
AC50 [9]: 47.5 µM (active)

C[Si](Cn1cncn1)(c1ccc(F)cc1)c1ccc(F)cc1
outcome [9]: inactive

CCCOCC(=Nc1ccc(Cl)cc1C(F)(F)F)n1ccnc1
outcome [1]: inactive
outcome [2]: inactive
outcome [4]: inactive
outcome [5]: inactive
AC50 [9]: 29 µM (active)

FC(F)C(F)(F)OCC(Cn1cncn1)c1ccc(Cl)cc1Cl (stereo unspecified)
outcome [9]: inactive

CC(C)N(C(=O)SCC(Cl)=C(Cl)Cl)C(C)C
AC50 [9]: 21.1 µM (active)

COc1ccc(C(=CC(=O)N2CCOCC2)c2ccc(Cl)cc2)cc1OC
outcome [1]: inactive
outcome [2]: inactive
outcome [4]: inactive
outcome [5]: inactive
outcome [10]: inactive
outcome [6]: inactive
outcome [7]: inactive
outcome [8]: inactive

CON=C(C(=O)OC)c1ccccc1CON=C(C)c1cccc(C(F)(F)F)c1
AC50 [9]: 2.05 µM (active)

CCOP(=S)(OCC)Oc1ccc([N+](=O)[O-])cc1
outcome [9]: inactive

CCCCN(CC)c1c([N+](=O)[O-])cc(C(F)(F)F)cc1[N+](=O)[O-]
outcome [9]: inactive

CSc1nc(NC(C)C)nc(NC(C)C)n1
outcome [9]: inactive

Nc1c(Cl)cc([N+](=O)[O-])cc1Cl
outcome [1]: inactive
outcome [2]: inactive
AC50 [3]: 23.6 µM (active) and 29.8 µM (active)
AC50 [5]: 48.3 µM (active)
outcome [5]: inactive
outcome [10]: inactive
AC50 [6]: 43.6 µM (active) and 22.8 µM (active)
AC50 [7]: 27.1 µM (active)
AC50 [8]: 27.6 µM (active) and 82.2 µM (active)
outcome [9]: inactive

O=[N+]([O-])c1cc(C(F)(F)F)c(Cl)c([N+](=O)[O-])c1Nc1ncc(C(F)(F)F)cc1Cl
AC50 [9]: 6.41 µM (active)

CC(C)=CC1C(C(=O)OCN2C(=O)C3=C(CCCC3)C2=O)C1(C)C (stereo unspecified)
AC50 [9]: 32.9 µM (active)

Cc1cc(C2CC2)nc(Nc2ccccc2)n1
AC50 [9]: 44 µM (active)

N#CSCSC#N
AC50 [9]: 18.3 µM (active)

CC1(C(=O)Nc2ccc(O)c(Cl)c2Cl)CCCCC1
outcome [9]: inactive

CCOP(=S)(Oc1cnc(C(C)(C)C)nc1)OC(C)C (stereo unspecified)
outcome [9]: inactive

CCOP(=O)(NC(C)C)Oc1ccc(SC)c(C)c1 (stereo unspecified)
outcome [1]: inactive
AC50 [2]: 100 µM (active)
outcome [2]: inactive
outcome [3]: inactive
outcome [4]: inactive
outcome [5]: inactive
outcome [10]: inactive
outcome [7]: inactive

C=C(C)[C@H]1Cc2c(ccc3c2O[C@@H]2COc4cc(OC)c(OC)cc4[C@@H]2C3=O)O1
AC50 [9]: 0.0708 µM (active)

CCCSP(=O)(OCC)Oc1ccc(Br)cc1Cl (stereo unspecified)
outcome [9]: inactive

CSC1=N[C@@](C)(c2ccccc2)C(=O)N1Nc1ccccc1
outcome [9]: inactive

COc1cccc(C(=O)NN(C(=O)c2cc(C)cc(C)c2)C(C)(C)C)c1C
AC50 [9]: 15.8 µM (active)

CCOP(=S)(OCC)OC(Cl)C(Cl)(Cl)Cl (stereo unspecified)
outcome [9]: inactive

CCOP(=S)(OCC)SCCSCC
outcome [9]: inactive

C#CC(C)(C)NC(=O)c1cc(Cl)cc(Cl)c1
outcome [1]: inactive
outcome [2]: inactive
outcome [3]: inactive
outcome [4]: inactive
outcome [5]: inactive
outcome [6]: inactive
AC50 [7]: 26.8 µM (active)
outcome [8]: inactive

CC[C@H](C)[C@H]1O[C@]2(C=C[C@@H]1C)C[C@@H]1C[C@@H](C/C=C(\C)[C@@H](O[C@H]3C[C@H](OC)[C@@H](O[C@H]4C[C@H](OC)[C@@H](NC)[C@H](C)O4)[C@H](C)O3)[C@@H](C)/C=C/C=C3\CO[C@@H]4[C@H](O)C(C)=C[C@@H](C(=O)O1)[C@]34O)O2
AC50 [9]: 13.3 µM (active)

CC(COc1ccc(Oc2ccccc2)cc1)Oc1ccccn1 (stereo unspecified)
outcome [9]: inactive

CCCCSP(=O)(SCCCC)SCCCC
outcome [9]: inactive
